JMJD2A Tudor inh: blocks the human JMJD2A Tudor domain; O75164; AlphaScreen JMJD2A-Tudor / H3K4me3 peptide binding; Potency, µM (titrated, usually from 114 µM), actives largely listed as inhibitors; actives 4.4% (n = 390,000); AID 504339; note: nearly all actives have a fitted effect of over 50% in size
CtBP-E1A inh: inhibitors of CtBP/E1A interaction; AlphaScreen GST-E1A/His-CtBP binding, 1536-well; stronger effect = lower value; activity change, % (concentration not given with the values); actives 0.49% (n = 340,000); AID 651724; in the data active = activity change below about -65%; inconclusive = mostly about -30% to -63%
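AlphaScreen with 125 nM GST-E1A and 125 nM His-CtBP (5X stocks) in Tris pH 8.0, 300 mM NaCl, BSA, Tween 20, TCEP. Compounds preincubated 2 h at 37 deg C, then glutathione donor/nickel acceptor beads added for 1 h at 37 deg C in dark.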
BAZ2B block: BAZ2B (human) inhibition. Potency, µM (series often up to 114 µM), actives largely listed as inhibitors. AlphaScreen BAZ2B-H3K14Ac peptide displacement. actives 4.4% (n = 360,000); note: nearly all actives have a fitted effect of over 60% in size
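BAZ2B (50 nM) with biotin-H3(5-23)K14Ac peptide (50 nM) in PBS pH 7.4, 0.01% Tween-20, preformed 30 min, then compound 30 min at room temperature; top concentration 110uM. AlphaScreen streptavidin donor/nickel chelate acceptor beads (10 ug/mL final), 20 min dark, signal read.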
Six1-Eya2 inh: inhibitors of human Six1/Eya2 interaction; AlphaScreen GST-Six1/His-Eya2 binding, biochemical; stronger effect = lower value; activity change, % (concentration not given with the values); actives 0.56% (n = 360,000); AID 651725; in the data active = activity change below about -65%; inconclusive = mostly about -30% to -63%
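Compounds are tested against tagged Six1 and Eya2 proteins bridged by glutathione donor and nickel acceptor beads; after a one-hour incubation at 37 °C without light, AlphaScreen emission is recorded.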
HP1b chromo inh: blocks HP1-beta chromodomain binding to methylated histone tails | P83916 | AlphaScreen HP1-beta / biotin-H3K9me3 peptide binding | Potency, µM (doses to about 114 µM), actives largely listed as inhibitors | actives 0.56% (n = 390,000); note: nearly all actives have a fitted effect of over 70% in size
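AlphaScreen: HP1-beta (50 nM) preformed 30 min with biotin-H3(1-18)K9me3 peptide (50 nM) in PBS pH 7.4, 0.01% Tween-20. Compound added for 30 min at RT, then streptavidin donor/nickel chelate acceptor beads (10 ug/mL) for 30 min.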
G9a inh: G9a (human) methyltransferase inhibition; G9a H3K9 monomethylation, AlphaScreen, 2 h; actives 8.8% (n = 350,000); Q96KQ7; Potency, µM (series often up to 102 µM), usual class: inhibitors; note: nearly all actives have a fitted effect of over 75% in size
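Chemiluminescent proximity detection of H3K9 monomethylation, read after 10 min bead incubation in the dark. Reaction: 20 nM G9a, 500 nM biotin-H3K9 peptide, 20 uM SAM cofactor, 2 h, room temperature, following 15 min enzyme-compound preincubation.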
Numbers stand for hits; . = inactive; ? = inconclusive; / = no result shown; ! = a repeat was not active; [ ] = another dose, or the depositor's remark. This is a sample that favours compounds with a hit; in the whole collection about 10% have one here. Unless noted, calls come from the whole dose curve; as a rule, active = well fitted inhibition curve with a large enough effect; inconclusive = small, poorly fitted or top-dose-only effect; inactive = no such curve, though single readings can be large or run the other way.

SMILES | JMJD2A Tudor inh | CtBP-E1A inh | BAZ2B block | Six1-Eya2 inh | HP1b chromo inh | G9a inh
COc1ccc(CC(=O)Nc2cccc(C(=O)O)c2C)cc1 | . | . | . | . | . | ?
CCOC(=O)c1c(C)[nH]c(C)c1C(=O)COC(=O)c1cc2ccccc2cc1O | ? | . | ? | . | . | 50µM
C=CCNC(=O)CC1Nc2c3ccccc3nc(=S)n2C1=O (stereo not given) | . | . | . | . | . | 35.5µM
Cc1nnc(NC(=O)C2CCN(S(=O)(=O)c3ccc(F)c(Cl)c3)CC2)o1 | 3.55µM | . | 31.6µM | ? | . | .
CCCNC(=O)c1ccc2c(=O)c(O)c(-c3ccsc3)[nH]c2c1 | . | -76 | . | ? | . | ?
COc1ccc(Oc2ncc3nc(-c4cccs4)c(=O)n(Cc4cccs4)c3n2)cc1 | / | / | / | / | / | .[12.7 µM]
Cc1ccc(Nc2ccc(C(F)(F)F)cc2[N+](=O)[O-])cc1 | ? | . | ? | ? | ? | 3.16µM
CCCCn1c(N)c(N(CC(C)C)C(=O)c2ccc(C)c(S(=O)(=O)N3CCCCC3)c2)c(=O)[nH]c1=O | . | . | . | . | . | .
CCc1nc2nc(C)c(NS(=O)(=O)c3ccc(C4CCCCC4)cc3)c(=O)n2[nH]1 | . | . | . | . | . | .
Clc1cccc(-n2ncc3c(NCCCn4ccnc4)ncnc32)c1 | ? | / | 28µM | / | . | .
CCOC(=O)N1CCN(c2cc(NCCC(=O)O)c3c4c(onc24)-c2ccccc2C3=O)CC1 | 56µM | -70 | 28µM | -69 | . | ?
O=C(CNC(=O)C1CCCCCC1)OC(C(=O)Nc1cc(C(F)(F)F)ccc1Cl)c1ccccc1 (stereo not given) | . | / | / | / | / | /
CCCNC(=O)c1nnsc1S(=O)c1ccc(Cl)cc1 (stereo not given) | . | . | . | . | . | 25µM
CCC(=O)Nc1ccc(Br)cn1 | . | . | . | . | . | .
CC(=O)Nc1cccc(-c2nnc(SCC(=O)c3cc([N+](=O)[O-])ccc3Cl)o2)c1 | . | / | ? | / | . | .
COC(=O)Nc1ccc(S(=O)(=O)N2CCC(C)CC2)cc1 | . | . | . | . | . | .[12.7 µM]
CC(C)N1CCc2[nH]c(=S)[nH]c(=O)c2C1 | ? | . | . | . | . | 40µM
O=c1cc(-c2ccc(O)c(O)c2)oc2cc(O[C@@H]3O[C@H](CO)[C@@H](O)[C@H](O)[C@H]3O)cc(O)c12 | 13µM | . | / | ? | . | /
Cc1ccc2nc(NC(=O)CN(C)S(=O)(=O)c3ccc(Br)s3)sc2c1 | . | . | . | . | . | .[12.7 µM]
Cn1c(C(=O)N[C@@H](C(=O)O)c2ccccc2)cc2cc(F)ccc21 | . | . | . | . | . | .
CCn1ccnc1CNC(=O)CC1C(=O)NCCN1Cc1ccccc1F (stereo not given) | . | . | . | . | . | .[12.7 µM]
CC(C(=O)Nc1ccccc1)N(C)CCOc1ccc(Br)cc1 (stereo not given) | . | . | . | . | . | .
O=C(NCCC1=CCCCC1)c1[nH]c(C(F)(F)F)nc1-c1ccccc1 | / | . | / | ? | / | /
O=Cc1c(NCCN2CCCC2)c2ccccc2[nH]c1=O | ? | . | . | . | . | 10µM
Cc1nn(C)c(C)c1NS(=O)(=O)c1ccccc1Cl | . | . | . | . | . | .
SMILES | JMJD2A Tudor inh | CtBP-E1A inh | BAZ2B block | Six1-Eya2 inh | HP1b chromo inh | G9a inh
COc1ccc(C(=O)Nc2nnc(S(=O)(=O)N3CCC(C)CC3)s2)cc1OC | ? | . | ? | . | . | 13µM!
COc1ccccc1-n1c(-c2ccc(F)cc2)coc1=O | . | . | . | . | . | .
O=C(NC(=S)Nc1ccc2nc[nH]c2c1)c1ccccc1 | . | . | . | . | . | 50.1µM
O=S(=O)(NCc1ccccn1)c1ccccc1 | 8.9µM | . | . | . | . | .
CC(C)(O)C#Cc1ccc(N2C(c3ccsc3)=Cc3ccc(F)cc3C2c2c[nH]c3ccccc23)cc1 (stereo not given) | / | . | / | . | / | /
CN1CCN(c2cc(=O)n(C3CCCCC3)c(=O)[nH]2)CC1 | . | . | . | . | . | 35µM
CN1CCN(C(=S)c2cn(Cc3ccccc3)c3ccccc23)CC1 | ? | . | ? | . | . | 45µM
C#CCOCCOCCOCCNc1nc(N2CCN(C(=O)[C@H](Cc3ccc(O)cc3)n3cc([C@@H](N)C(C)CC)nn3)CC2)nc(N2CCN(C(=O)[C@H](Cc3cc4ccccc4[nH]3)n3cc([C@@H](N)C(C)CC)nn3)CC2)n1 (stereo not given in full) | 45µM | ? | 28µM | . | . | .
